Bioassay records (PubChem BioAssay)
Compounds with a hit are over-represented: about 7.9% of the library has one in this group of screens.
HCMV inh: qHTS Assay for inhibitors of the human cytomegalovirus (HCMV). HFF cells, HCMV-luciferase reporter, 72 h; active compounds read low. activity change, negative = inhibition, % at 57.5 µM. 410,000 compounds, 4.5% hits; in the data active means activity change below about -60%; inconclusive means no clear call, values can overlap the other calls; inactive means above about -39%
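Compounds were evaluated in HFFs infected with an HCMV luciferase reporter virus (MOI 1 PFU/cell). Luciferase in lysates collected 72 h post infection served as the replication measure.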
Lassa entry inh: qHTS for Inhibitors of binding or entry into cells for Lassa Virus. Potency, µM (doses to about 37.9 µM), for inactives: at the highest dose activity change, negative = inhibition, hits mostly inhibitors. 300,000 compounds, 1.2% hits. Lassa virus pseudotype entry inhibition, cell reporter; calls by dose curve; tested in HEK293 cells; further: potency means the concentration at half of the fitted maximal effect; nearly all actives have a fitted effect of over 50% in size
HCV inhibitor: qHTS Assay for Inhibitors of Hepatitis C Virus (HCV) | Huh7.5.1 HCVcc-Cre infection, luciferase reporter, 44 h | Potency, µM (series often up to 41.8 µM), without a hit: at the highest dose activity change, negative = inhibition, hits mostly inhibitors | 340,000 compounds, 3.4% hits | AID 651820, 2012; active means well fitted inhibition curve with a large enough effect; inconclusive means small, poorly fitted or top-dose-only effect, or another doubt; inactive means no such curve, though single readings can be large or run the other way; further: potency means the concentration at half of the fitted maximal effect
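Reporter virus HCVcc-Cre (~0.5 moi) infects cells exposed to compound; seeding density 1,000 cells/well with 4 h settling beforehand. Luminescence, 15 sec read, taken 44 h post-infection following a 15 min RT substrate incubation.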
FMDV antiviral: High Throughput Screening for Foot and Mouth Disease Virus Antivirals; Potency, µM (top dose mostly 57.9 µM), for the others: top-dose activity change, negative = inhibition, most hits filed as inhibitors; 410,000 compounds, 1.2% hits; AID 1159524, 2015; FMDV antiviral cell-based qHTS; calls by dose curve; tested in HEK293T cells; further: read-out not given here; potency means the concentration at half of the fitted maximal effect; nearly all actives have a fitted effect of over 45% in size
MARV entry inh: qHTS for inhibitors of binding or entry into cells for Marburg Virus; Marburg virus pseudotyped entry inhibition, cell reporter; Potency, µM (titrated, usually from 37.8 µM), without a hit: at the highest dose activity change, negative = inhibition, actives largely listed as inhibitors; 300,000 compounds, 1.8% hits; calls by dose curve; tested in HEK293 cells; further: potency means the concentration at half of the fitted maximal effect
Active calls of the source: *; ? = inconclusive; / = no result given; + = active, no number; ! = a repeat was not active; [ ] = dose if it differs, or a comment. On the % scale 0 is the no-effect control and ±100 the full control effect.

SMILES | HCMV inh | Lassa entry inh | HCV inhibitor | FMDV antiviral | MARV entry inh
CC(C)CNC(=S)NC1CC2CCC(C1)N2Cc1ccccc1 (stereo not drawn) | -0.5 | -14.4% | 4.5% | / | 0.651µM*
O=C(Cc1ccc([N+](=O)[O-])cc1)N1CCN(c2ccc([N+](=O)[O-])cc2)CC1 | -34.0 | / | 8.1% | ? | /
CC(=O)C1CCC2C3CCC4=CC(=O)CC[C@@]4(C)C3CC[C@]12C (stereo partly drawn) | / | / | / | 22.4µM* | /
Cc1cc(C(=O)CSc2nc(N)cc(=O)[nH]2)c(C)n1CCc1ccc(F)cc1 | -81.6* | -21.8% | ? | 15.8µM* | ?
COCCCNC(=O)c1cnn(-c2ccccc2Cl)c1C1CCN(C(=O)OC(C)(C)C)CC1 | + | ? | / | -4.8% | /
O=C(c1ccc(F)cc1)N1CCC2(CC1)NCCc1[nH]cnc12 | -12.9 | / | 17.6% | -2.7% | /
Cc1cc(C)c(C#N)c(SCCN2CCCCC2)n1 | -95.7* | ? | -23.9% | -15.1% | ?
Cc1csc2nc(COC(=O)c3ccc(F)cc3)cc(=O)n12 | 18.5 | -2.6%[46.1 µM] | / | ? | /
COc1ccccc1N1CCN(c2nc(CNC(=O)c3ccc(C)c(C)c3)nc3ccccc23)CC1 | / | / | / | 2.3% | /
CC(C)(C)OC(=O)N1CCC(c2c(C(=O)O)cnn2-c2ccc(F)cc2F)CC1 | 18.3 | 9.8%[46.1 µM] | / | -11.6% | -18.8%[46.1 µM]
COc1cccc(/C=C/C(=O)OCC(=O)Nc2ccc(Cl)c(S(=O)(=O)N(C)C)c2)c1OC | 27.6 | 1.1% | 6.6% | -10.1% | ?
O=C(NCc1ccccc1Cl)NCc1noc2ccccc12 | 39.0 | -20.2%[46.1 µM] | / | 26.8% | /
Oc1cccc(-c2nc3ccccc3s2)c1 | 178.0 | ? | ? | -43.9% | 7.08µM*
Cc1cc(C)c2cc(CN(CCO)Cc3nnnn3Cc3ccccc3)c(=O)[nH]c2c1 | 15.7 | -8.7% | ? | -14.7% | -28.7%
O=C(Cn1c(=O)c2cccn2c2ccccc21)NCc1cccc(F)c1 | ? | 2.4%[46.1 µM] | -10.9% | 6.4% | 0.5%[46.1 µM]
CC#C[C@H](C)[C@@H](OCOC)[C@H](C[C@H](C)Cc1cc(Br)cc(OCc2ccccc2)c1OC)OC | / | / | / | / | -10.3%[14.2 µM]
O=C(Nc1ccc(Oc2ccccc2)cc1)c1ccc2sc([C@H]3C[C@H](O)[C@@H](CO)O3)nc2c1 | -100.0* | / | / | 15.8µM* | /
CCS(=O)(=O)c1nc(S(=O)(=O)c2ccc(Cl)cc2)c(N2CCc3ccccc3C2)s1 | -72.5* | ? | -27.9% | 9.1% | ?
COc1ccc(CCn2c(C)cc(C(=O)CCl)c2C)cc1OC | -100.2* | / | ? | 20µM* | /
CC1=CN2C(=N)/C(=C/c3ccc(C)o3)C(=O)N=C2S1 | 68.1 | 1.26µM* | 33.9% | ? | 9.5%
CC1CCCCC1N(C)C1CCN(C(=O)CNC(=O)/C=C/c2cccc(Cl)c2)CC1 (stereo not drawn) | -100.0* | / | ? | -1.6% | /
CCN(CC)c1ccc(C(NC(=O)C(C)C)c2ccc3cccnc3c2O)cc1 (stereo not drawn) | -98.7* | / | / | -21.6% | /
Cc1ccc(OC[C@H](O)[C@H](C)NC(C)C)c2c1CCC2 | 13.7 | / | -28.3% | -27.6% | 15.8µM*
CC(=O)Nc1ccc(NC(=O)c2ccc(N(C)S(=O)(=O)c3ccc(C)cc3)cc2)cc1 | -8.0 | 11.2% | -12.8% | -21.9% | -21.0%
O=C(O)c1cccc(S(=O)(=O)N2CCC(n3nnc4cc(C(F)(F)F)ccc43)CC2)c1 | 19.0 | 24.1%[46.1 µM] | 2.3% | 1.2% | 0.9%[46.1 µM]
SMILES | HCMV inh | Lassa entry inh | HCV inhibitor | FMDV antiviral | MARV entry inh
COc1cc2cc(CN(CCc3cccc(C)c3)C(=S)NCCCN3CCOCC3)c(=O)[nH]c2cc1OC | -81.6* | ? | ? | -10.7% | 10µM*
Fc1ccc(-c2noc3ncnc(NC4CCCCC4)c23)cc1 | -26.3 | 23.4%[46.1 µM] | / | -22.4% | /
COc1ccc(CN2CCN(S(=O)(=O)c3ccc(F)cc3)CC2)cc1OC | -60.2* | -24.2% | -24.1% | -29.7% | -1.5%
COC(=O)c1sccc1S(=O)(=O)N(CC(=O)NCc1ccc(C)cc1)c1ccc(C)cc1 | 4.0 | ? | / | -5.8% | /
Cc1cccc(-n2c(C)nc3c(cnn3-c3ccc(F)cc3)c2=O)c1 | ? | -6.1% | 6.31µM* | -25.4% | ?
CCOc1ccc(C[C@H]2CC(=O)NC2=O)cc1 | / | / | / | / | 0.4%
COc1ccc(NC(=O)c2ccc(-c3ccc(-c4noc(C)n4)cc3C)cc2)cc1N1CCN(C)CC1 | -20.1 | ? | ? | -8.2% | 2.51µM*
CSc1nnc(CCNC(=O)c2ccccc2C(F)(F)F)n1-c1ccc(F)cc1 | / | / | / | -15.0% | /
CN(C1CCCC1)C1CCN(C(=O)CNC(=O)/C=C/c2ccccc2)CC1 | ? | 17.0% | 19.9% | -21.5% | ?
CCOC(=O)N1CCN(C(=O)c2ccc(Oc3ccc([N+](=O)[O-])cc3)cc2)CC1 | -83.1* | -20.5% | ? | ? | -11.4%[46.1 µM]
O=C(NCc1ccncn1)[C@H]1[C@H](CO)[C@H]2Cn3c(cccc3=O)[C@@H]1N2CC1CC1 | 1.1 | / | / | / | /
Cc1nc2cc(NC(=O)c3ccc(S(=O)(=O)N(C)c4ccccc4)cc3)ccc2o1 | -69.3* | -18.2% | 6.31µM* | 22.4µM* | ?
COC(=O)[C@@H]1CC[C@H](C)[C@@H](c2ccc(C)cc2)N1C(=O)c1ccc(C=NOC[C@H]2O[C@H](c3ccccc3)C=C[C@H]2Oc2ccc(OC)cc2)cc1 | / | / | / | / | -6.6%[14.2 µM]
Cc1nnc2n(Cc3ccccc3)c(=O)c3c4c(sc3n12)CN(Cc1ccccc1)CC4 | / | / | / | / | 0.1%
COc1ccc(CNC(=O)C[C@H]2C[C@H](C(=O)N(C(C)C)C(C)C)[C@@]3(C)c4[nH]c5ccc(Cl)cc5c4CCN3C2=O)cc1OC | -14.8 | / | 12.6µM* | ? | /
CCn1c(/C(C#N)=C/c2ccccc2Cl)nc2ccccc21 | -73.1* | -11.9%[46.1 µM] | / | -17.5% | /
O=C(Nc1ccc(Nc2ccccc2)cc1)c1c(Cl)cccc1Cl | -74.5* | -17.9%[46.1 µM] | 10µM* | 16.1% | ?
COc1ccccc1N1CCN(C(=O)c2ccc(Cl)c(S(=O)(=O)NCc3ccco3)c2)CC1 | -7.7 | ? | 8.91µM* | -25.4% | ?
Cc1cc2c(c(=O)n1Cc1ccccc1)[C@H]1O[C@](CCCCN3C(=O)c4ccccc4C3=O)(Cc3cc(C#N)ccc31)O2 | / | / | / | / | 7.7%[14.2 µM]
Cc1ccc2c(c1)-c1c(cnn1CC(=O)Nc1ccccc1N1CCN(C)CC1)CO2 | ? | ? | -28.4% | -21.3% | 9.2µM*
O=c1[nH]c2ccccc2n1C1CCN(C(c2ccccc2OC(F)(F)F)c2nnnn2Cc2ccccc2)CC1 (stereo not drawn) | -69.4* | / | / | ? | /
Cc1ccc(NC(=O)COc2ccc(Br)cc2CO)cc1 | 41.9 | 22.6% | ? | -6.9% | 6.4%
Cc1cc(C)nc(NC(=O)/C=C/c2ccccc2Cl)n1 | 9.8 | -7.2% | -29.6% | 33.7% | ?
COc1cc(Cl)c(NC(=O)CCS(=O)(=O)c2ccc3c(c2)NC(=O)CO3)c(OC)c1 | 1.3 | 16.9%[46.1 µM] | / | -1.9% | /
COCC(C)n1c(SCC(=O)Nc2cc(C)on2)nc2ccccc2c1=O (stereo not drawn) | -12.4 | -29.4% | 25.3% | -6.8% | -0.4%
